Screening data as filed in PubChem BioAssay.
HSD17B inh = qHTS Assay for Inhibitors of HSD17B4, hydroxysteroid (17-beta) dehydrogenase 4; 3-hydroxyacyl-CoA dehydrogenase type-2 (Homo sapiens), Q99714; recombinant HSD17B10, NADH fluorescence kinetic; Potency, µM (titrated, usually from 57.1 µM), for the others: at the top dose activity change, negative = inhibition, actives largely listed as inhibitors; 75,000 compounds, 7.6% hits;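 note: the protocol describes HADH2 (HSD17B10) and not the HSD17B4 of the title; nearly all actives have a fitted effect of over 70% in size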
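Enzyme plus compound, 15 min room temperature; substrate mix added (NAD+ 1 mM, beta-hydroxybutyryl-CoA 90 uM final); plates read kinetically for NADH fluorescence. HADH2 was His-tagged, E. coli-derived, 20 nM.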
Bst PK mod = Pyruvate Kinase; purified pyruvate kinase, luminescence ATP production; ribose 5-phosphate activator present at AC10; Potency, µM; 51,000 compounds, 1.2% hits; AID 361, 2006; in the data active = potency below about 11 µM; inconclusive = mostly about 12 µM to 25 µM;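 the screen sought inhibitors and activators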;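 note: scaled between full activation by ribose 5 phosphate and full inhibition by luteolin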
HADH2 inh = qHTS Assay for Inhibitors of HADH2 (Hydroxyacyl-Coenzyme A Dehydrogenase, Type II). 3-hydroxyacyl-CoA dehydrogenase type-2 (Homo sapiens), Q99714. recombinant HADH2, NADH fluorescence, beta-hydroxybutyryl-CoA. Potency, µM (series often up to 57.1 µM), inactives show top-dose activity change, negative = inhibition, hits mostly inhibitors. 73,000 compounds, 3.4% hits. AID 886, 2007; note: nearly all actives have a fitted effect of over 60% in size
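NADH fluorescence (ex 360/em 450 nm) read every 30 s for 4 min; activity taken as last-minus-first time point difference. Enzyme 20 nM, NAD+ 1 mM, beta-hydroxybutyryl-CoA 90 uM, pH 9.0 Tris buffer.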
ALOX15 inhib = qHTS Assay for Inhibitors of 15-hLO (15-human lipoxygenase); Polyunsaturated fatty acid lipoxygenase ALOX15 (Homo sapiens), P16050; purified 15hLO-1, xylenol orange hydroperoxide absorbance; Potency, µM (series often up to 57.1 µM), inactives show top-dose activity change, negative = inhibition, actives largely listed as inhibitors; 74,000 compounds, 1.4% hits; AID 887, 2007; note: nearly all actives have a fitted effect of over 55% in size
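Inhibition is scored from a chromogenic endpoint. After 15 min enzyme-compound contact, arachidonic acid (50 uM final) reacts 6 min with 40 nM 15hLO-1 at room temperature, then Fe-XO reagent is added for 30 min and absorbance ratio recorded.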
ERK AVP inh = qHTS Assay for Inhibitors of the ERK Signaling Pathway using a Homogeneous Screening Assay | HEK293-V1b, vasopressin-stimulated pERK AlphaScreen | Potency, µM (highest dose often 57.5 µM), inactives show top-dose activity, negative = inhibition, most hits filed as inhibitors | 72,000 compounds, 0.99% hits | AID 995, 2007; note: nearly all actives have a fitted effect of over 55% in size
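HEK293 cells stably expressing V1b receptor, seeded overnight in 1% FBS, were treated with compounds for 30 min at 37C, then stimulated 5 min with 25 nM vasopressin; phospho-ERK read by AlphaScreen SureFire after lysis.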
FLuc inh = qHTS Assay for Inhibitors of Firefly Luciferase; 72,000 compounds, 2.2% hits; AID 411, 2009; purified firefly luciferase, luminescence, 8 min; Potency, µM (doses to about 57.1 µM), for the others: top-dose activity change, negative = inhibition, usual class: inhibitors; note: nearly all actives have a fitted effect of over 40% in size
Target sequence (P08659 whole entry, looked up): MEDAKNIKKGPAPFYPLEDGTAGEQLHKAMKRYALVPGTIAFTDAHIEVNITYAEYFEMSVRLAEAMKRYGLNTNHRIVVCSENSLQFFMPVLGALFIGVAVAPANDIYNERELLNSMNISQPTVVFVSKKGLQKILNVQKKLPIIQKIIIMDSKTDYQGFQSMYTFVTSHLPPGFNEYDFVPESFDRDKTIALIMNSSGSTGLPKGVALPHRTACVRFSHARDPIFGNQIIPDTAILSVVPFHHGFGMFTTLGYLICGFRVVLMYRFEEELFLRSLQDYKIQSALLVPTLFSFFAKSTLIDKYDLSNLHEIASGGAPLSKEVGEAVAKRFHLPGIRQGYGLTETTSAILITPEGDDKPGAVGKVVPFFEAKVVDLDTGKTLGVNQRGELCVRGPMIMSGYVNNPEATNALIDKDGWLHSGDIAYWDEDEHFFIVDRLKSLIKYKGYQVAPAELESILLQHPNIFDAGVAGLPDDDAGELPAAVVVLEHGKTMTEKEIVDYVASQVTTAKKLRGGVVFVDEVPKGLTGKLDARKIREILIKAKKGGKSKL
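Titration-based qHTS; buffer 50 mM imidazole pH 7.2, 50 mM KCl, 7 mM MgCl2, 10 uM ATP, 0.01% Tween 20, 0.05% BSA; luciferase/luciferin detector mix added after compound; 8 min, ambient; luminescence.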
Starred values were filed as active, the others as inactive; i = inactive; ? = inconclusive; . = no result given; [ ] = remark or other dose. Only some compounds are listed: those with a hit (about 11% of all), similar ones and a draw of the others. Unless noted, calls come from the whole dose curve; as a rule, active = well fitted curve in the direction sought with a large enough effect; inconclusive = small, poorly fitted or top-dose-only effect, or another doubt; inactive = no such curve, though single readings can be large; an effect the other way counts as inactive or inconclusive. Unless noted, % is set by controls: 0 for no effect and ±100 for the full control effect; potency is the fitted concentration of half-maximal effect.

SMILES	HSD17B inh	Bst PK mod	HADH2 inh	ALOX15 inhib	ERK AVP inh	FLuc inh
CCn1c(SCc2ccc(C#N)cc2)nnc1-c1ccc(S(=O)(=O)N2CCCCC2)cc1	25µM*	>57	-9%	?	25µM*	1%
Cc1cc(O)cc(=O)o1	-7%	.	.	-8%	13%	.
OCC1OC(C#Cc2ccccc2)C=CC1O (configuration not stated)	1%[11.4 µM]	.	10%[11.4 µM]	-8%[11.4 µM]	36%[11.5 µM]	.
Cc1ccc2c(c1)CCCN2C(=O)Nc1ccc2c(c1)OCO2	?	>57	-8%	20µM*	-14%	?
CCC(=O)N(Cc1cc2cc(C)c(C)cc2[nH]c1=O)C1CCCCC1	32µM*	>57	-5%	-13%	-17%	1%
CC1(C)Cc2nc3n[nH]c(N)c3cc2CO1	-9%	>57	-5%	13%	-14%	0%
COc1ccc(OC)c(N=c2oc3cc(O)ccc3cc2C(N)=O)c1	25µM*	>57	-7%	-24%	?	13µM*
C[C@H]1C2=C3C(CC[C@H]4C(OCc5ccc(F)cc5C(F)(F)F)OC[C@](C)([C@@H]34)N(C(=O)OC(C)(C)C)C2)C(CO)C1CO (some centres not stated)	-23%	.	1%	.	2%	.
Cc1ccc(C2NC(=O)c3ccccc3N2)s1 (configuration not stated)	20µM*	>57	25µM*	-12%	-9%	-6%
Cc1nnc(SC(=O)N2c3ccccc3Sc3ccccc32)s1	3%	.	1.6µM*	?	.	.
O=c1nc(NC2CCCC2)ccn1Cc1cccc(Br)c1	7%	>57	9%	-12%	-13%	-1%
c1ccc(Cn2ncc3c(NCc4ccco4)ncnc32)cc1	1%	>57	-8%	-9%	8%	-1%
CC(=O)OC[C@H]1O[C@@H](O/N=C2/[C@H]3O[C@@H]3[C@@H](O)[C@H]3[C@H]2CCn2c(=O)n(-c4ccccc4)c(=O)n23)[C@H](OC(C)=O)[C@@H](OC(C)=O)[C@@H]1OC(C)=O	4%[11.4 µM]	.	-4%[11.4 µM]	5%[11.4 µM]	12%[11.5 µM]	-2%[11.4 µM]
c1csc(-c2nc3nc4ccccc4nc3n2Cc2ccc3c(c2)OCO3)c1	?	.	?	-22%	16%	-9%
CC(C)NC(=O)N1CCC2(CC1)CCN(C(=O)c1ccco1)CC2	3%	.	4%	-5%	4%	0%[11.4 µM]
COc1nc(-c2ccccc2)ccc1-c1noc(-c2cccs2)n1	4µM*	>57	-30%	-14%	0%	-2%
COc1ccc(C(=O)N2CCC3(CCN(Cc4ccc(C#N)cc4)CC3)CC2)cc1	7%	.	-2%	4%	-3%	1%[11.4 µM]
COC(=O)NC(CC(C)=O)c1cccc(C)c1 (configuration not stated)	-8%[11.4 µM]	.	-7%[11.4 µM]	-1%[11.4 µM]	11%[11.5 µM]	.
CC(C)(C)c1ccc(O)c(CN(Cc2cc(C(C)(C)C)ccc2O)C2CCCCC2)c1	-3%[11.4 µM]	.	13%[11.4 µM]	-8%[11.4 µM]	17%[11.5 µM]	5%[11.4 µM]
Cc1ccc(-n2c(O)c(/C=N/n3cnnc3)c3ccccc3c2=O)cc1	32µM*	.	?	-5%	.	.
CC(=O)N1CCN(c2ccc(NCc3ccc(F)cc3)cc2)CC1	-3%	.	-7%	10µM*	-6%	1%
Cc1cc(NCCCn2ccnc2)n2nc(-c3ccc(F)cc3)cc2n1	25µM*	?	?	21%	-12%	13µM*
COc1cccc(Cn2c(=O)c(-c3cc(F)cc(F)c3)nc3cnc(N4CCNCC4)nc32)c1	6%	.	14%	-2%	?	1%[11.4 µM]
COCCCn1cnc2c(c1=O)c1nc3ccccc3nc1n2-c1ccccc1	10µM*	>57	-9%	-4%	-16%	1%
COc1ccc(CNc2nc(-c3c(C)noc3C)nc3ccccc23)c(OC)c1	9%	.	2%	-30%	?	1%[2.29 µM]
SMILES	HSD17B inh	Bst PK mod	HADH2 inh	ALOX15 inhib	ERK AVP inh	FLuc inh
O=c1c2c3nc4ccccc4nc3n(Cc3ccccc3)c2ncn1Cc1ccco1	25µM*	>57	?	?	-19%	-17%
OB(O)c1cc2ccccc2o1	?	.	?	-7%	7%	.
NCCC[C@@](N)(C(=O)O)C(F)F	3%	.	12%	-7%	5%	-1%
O=C(COC(=O)c1ccccn1)c1ccc(Br)cc1	2%	.	-8%[11.4 µM]	8%[11.4 µM]	-16%	10µM*
COc1cc(-n2c3nc4ccccc4nc3c3c(=O)n(Cc4ccco4)cnc32)cc(OC)c1OC	.	>26	.	.	.	-3%[25.5 µM]
CN(CCOc1ccc(C[C@H](Nc2ccccc2C(=O)c2ccccc2)C(=O)O)cc1)c1ccccn1	25µM*	.	-7%	5%	11%	-8%
COCCCn1cnc2oc3nc4ccccc4nc3c2c1=O	?	.	32µM*	1%	-18%	25µM*
N#Cc1c2c(c(N3CCN(c4ccccn4)CC3)n3c1nc1ccccc13)CCC2	-5%	.	1%	13%	?	0%
COc1ccc(CNC(=O)c2ccc3nccnc3c2)cc1	-8%	.	-12%	9%	5%	3%
CCCn1c(-c2ccc(F)cc2)nc2c(NCCN3CCCC3)nc(C)nc21	32µM*	.	-12%	-19%	22%	.
CCOC(=O)CSC1=Nc2ccccc2C2=NC(CC(=O)NCc3ccccc3)C(=O)N12 (configuration not stated)	25µM*	>57	25µM*	5%	6%	2%
Cc1cc2c(cc1C)NC(CC(=O)NCc1ccccc1)C(=O)N2 (configuration not stated)	32µM*	.	5µM*	-17%	.	.
CCN(CC)c1nc(N(CC)CC)[nH]c(=O)n1	2%	>57	1%	13µM*	37%	0%
CCOc1ccc(C(=O)Nc2ccc(Cl)cn2)cc1Cl	-4%	.	4%	-25%	8%	25µM*
CC(C)CN1C(=O)c2ccc(C(=O)Nc3nccs3)cc2C1=O	10%	.	7%	2%	-22%	13µM*
c1ccc([C@H](c2cccc3c2ccc2ccccc23)[C@H](c2ccccc2)c2cccc3c2ccc2ccccc23)cc1	-1%[11.4 µM]	.	9%[11.4 µM]	8%[11.4 µM]	-2%[11.5 µM]	2%[11.4 µM]
COCCn1c(C)cc(C(=O)CN2C(=O)NC3(CCCCCCC3)C2=O)c1C	-2%	>57	3%	-1%	-2%	-16%
Cc1cc(=O)oc2cc(OCCSCCN3CCOCC3)ccc12	.	>26	.	.	.	-1%[25.5 µM]
C/C(CCN1CCCc2nc(C)c(C)cc21)=N\O[C@@H](C)c1cn([C@@H]2COC[C@@H]2O)nn1	?	.	6%[11.4 µM]	-13%[11.4 µM]	18%[11.5 µM]	0%[11.4 µM]
